Hit rate of the full screen: of about 96,000 compounds, about 19,000 (20%) were called active.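 The calls were made as follows: active = blocking of liver enzyme CYP2C9 beyond about 50% at 5 µM (limit read from the data); inactive = the rest.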 Only a sample is shown.

This assay deals with Cytochrome P450 2C9 (Homo sapiens) (UniProt P11712). Put plainly: blockers of cytochrome P450 2C9 activity – biochemical, luminescence, ADME assay, primary screen (AID 777). The note with it: CYP2C9 Supersomes, luciferin-H conversion, at 5 µM, hits give high values.
Cytochrome P450 2C9 (Homo sapiens), sequence (P11712 whole entry, looked up): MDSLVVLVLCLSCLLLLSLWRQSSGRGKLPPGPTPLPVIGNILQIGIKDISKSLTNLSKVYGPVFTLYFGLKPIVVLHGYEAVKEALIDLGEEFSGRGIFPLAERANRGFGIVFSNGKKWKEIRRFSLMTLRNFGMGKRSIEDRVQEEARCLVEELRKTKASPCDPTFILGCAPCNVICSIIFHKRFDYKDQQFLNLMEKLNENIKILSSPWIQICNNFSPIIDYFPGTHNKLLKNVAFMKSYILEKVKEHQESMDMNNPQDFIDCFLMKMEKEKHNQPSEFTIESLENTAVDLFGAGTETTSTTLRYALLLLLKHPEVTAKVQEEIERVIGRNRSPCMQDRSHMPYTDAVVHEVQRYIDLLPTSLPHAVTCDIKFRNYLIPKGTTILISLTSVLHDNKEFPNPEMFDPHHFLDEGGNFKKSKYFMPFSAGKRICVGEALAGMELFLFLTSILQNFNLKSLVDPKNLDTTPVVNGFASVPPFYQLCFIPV
Consider `O=C(N/N=C\c1ccc(-c2ccc(Cl)c(Cl)c2)o1)C(=O)N1CCCC1`, for which the inhibition is 33.8% (inactive).

Regarding `COC(=O)c1[nH]c2ccccc2c1NC(=O)CN1CCCc2ccccc21`, the inhibition is 88.7% (active).

For `COC(=O)CN(c1cccc(C(C)=O)c1)S(C)(=O)=O`, the inhibition is 40.7% (inactive).

Consider `O=C(Cn1c(=O)n(Cc2ccco2)c(=O)c2ccccc21)NCC1CCCO1` (centres undefined), for which the inhibition is 57.3% (active).

Consider `Cc1cccc(C(=O)N2CCCN(C(=O)c3cccc(C)c3)CC2)c1`, for which the inhibition was 70.4% (active).

Consider `CCOc1cc(S(=O)(=O)NC2CC(C)(C)NC(C)(C)C2)ccc1F`, for which the inhibition is -1.2% (inactive).

In the case of `CC(Oc1ccc(Cl)cc1Cl)C(=O)/C=C/N(C)C` (centres undefined), the inhibition was 23% (inactive).

Regarding `CCOC(=O)C1CCCCN1Cc1ccc(OC)c(OC)c1OC` (centres undefined), the inhibition was 29.7% (inactive).

On to `CC(=O)c1ccc(Oc2cc(C)nc(-n3nc(C)cc3C)n2)cc1`, for which the inhibition is -5% (inactive).

With `CC(=O)Oc1cc2c(C(=O)NCCN3CCOCC3)c(C)oc2c2ccccc12`, the inhibition is 24.6% (inactive).

With `COc1ccc(C(=O)Nc2nncs2)c(OC)c1`, the inhibition is -1.4% (inactive).

In the case of `COC(=O)Nc1ccc(S(=O)(=O)N(C)CC(F)(F)C(F)F)cc1`, the inhibition was 59.2% (active).

With `CCN(Cc1ccncc1)C(=O)c1cccc(S(=O)(=O)N2CCOCC2)c1`, the inhibition was 94.8% (active).

Turning to `COC(=O)c1ccc(Sc2ccc(F)cc2)c(N)c1`, the inhibition is 43.1% (inactive).

Regarding `O=c1[nH]nc(Cc2ccccn2)c2ccccc12`, the inhibition is -9.2% (inactive).

On to `Cc1ccc(OC(=O)c2cc3ccccc3o2)cc1`, for which the inhibition is -2.9% (inactive).

Take `Cc1cccc(N(CC(O)CN(C)C)S(=O)(=O)c2ccccc2)c1` (centres undefined): the inhibition was 7.4% (inactive).

In the case of `O=C(NCc1ccco1)c1ccc(CS(=O)(=O)Cc2ccc(F)cc2)o1`, the inhibition was 40.7% (inactive).

Turning to `Cc1cccc(N(CC(=O)Nc2ccc(-c3nc4ccc(C)cc4s3)cc2)S(C)(=O)=O)c1`, the inhibition was 6.7% (inactive).

Take `O=[N+]([O-])c1cccc(-c2nnc3c4ccccc4c4ccccc4n23)c1`: the inhibition is 11.9% (inactive).

As for `Cn1cccc1C(=O)Nc1nccs1`, the inhibition was 2.9% (inactive).

Regarding `CC1=CC(C)(C)Nc2ccc(OC(=O)CN3C(=O)C4CCCCC4C3=O)cc21` (centres undefined), the inhibition was 10.9% (inactive).

As for `Cc1nc(SCC(=O)N2CCc3ccccc3C2)c2c(C)c(C)sc2n1`, the inhibition is 55.9% (active).

Take `CCOC(=O)c1cnn(Cc2ccccc2Cl)c1N`: the inhibition was 22% (inactive).

With `O=C(CSc1nnnn1-c1ccc2c(c1)CCC2)Nc1ccc2c(c1)OCCO2`, the inhibition is 0.6% (inactive).

`O=C1C2C3C=CC(C4CC34)C2C(=O)N1/N=C/c1ccc(-c2ccccc2[N+](=O)[O-])o1` (centres undefined): the inhibition was 36.8% (inactive).

As to `Cc1cc(=O)oc(C)c1C(=O)Nc1cnc2ccccc2c1`, the inhibition was 10.5% (inactive).

In the case of `CC(=O)c1ccc(NC(=O)N[C@@H](Cc2ccccc2)C(=O)O)cc1`, the inhibition is 4.2% (inactive).

As for `COc1ccc2c(CC(=O)Nc3nnc(C4CC4)s3)coc2c1`, the inhibition is 24.7% (inactive).

On to `Cc1ccc(C)c2[nH]c(=O)c(CCNC(=O)CC(C)C)cc12`, for which the inhibition is 30.9% (inactive).

Take `COC(=O)CCSc1cc([N+](=O)[O-])cc2c1c(C1OCCS1)nn2-c1ccccc1` (centres undefined): the inhibition was 34.3% (inactive).

For `C=CCNC(=S)NNc1ncnc2sc3c(c12)CC(C)(C)OC3`, the inhibition was 19.6% (inactive).

`O=C(c1ccco1)N1CCN(C(=O)C2CCCN(S(=O)(=O)c3cccc4nsnc34)C2)CC1` (centres undefined): the inhibition is 12.6% (inactive).

For the compound `N#CC1=C(SCc2ccccc2)NC(=O)C(C#N)C12CCCC2` (centres undefined), the inhibition is 46.5% (inactive).

Regarding `CCOC(=O)C1=C(C)NC(=O)N(C(C)=O)C1c1ccc(Cl)cc1` (centres undefined), the inhibition was 74.3% (active).

Regarding `CCOC(=O)CCCNC(=O)CN1C(=O)NC(CCc2ccccc2)C1=O` (centres undefined), the inhibition was -3.9% (inactive).

In the case of `CCOC(=O)C(=O)Nc1nc(-c2ccccc2)c(CC)s1`, the inhibition is 2.4% (inactive).

Regarding `O=S(=O)(/N=C(/Nc1ccccn1)c1ccccc1)c1ccc(Cl)cc1`, the inhibition was 29% (inactive).

With `O=C(Nc1ccc2nc3n(c(=O)c2c1)CCCCC3)c1ccccc1Cl`, the inhibition is 41.7% (inactive).

For `COc1ccc(NC(=O)Cn2c(=O)n(Cc3ccco3)c(=O)c3ccccc32)cc1`, the inhibition was 17.1% (inactive).

`Cc1nn(-c2ccccc2)c(CC(C)(C)C(=O)O)c1C(=O)O`: the inhibition is -10.3% (inactive).

As to `O=C(NCc1ccco1)c1cc(-c2cccnc2)nc2ccc(Cl)cc12`, the inhibition was 17.9% (inactive).

On to `Cc1onc(-c2c(Cl)cccc2Cl)c1C(=O)c1c[nH]c(C(=O)NC2CC2)c1`, for which the inhibition is 7.6% (inactive).

`CCOC(=O)c1c(C)[nH]c(C(=O)COc2ccc3c(c2)OCO3)c1C`: the inhibition is 93% (active).

For `CC(C)(C)C(=O)Nc1ccc(C(=O)N/N=C/c2ccccc2OC(=O)c2ccc(Cl)cc2Cl)cc1`, the inhibition is 21.5% (inactive).

For `Cc1cc(-n2nc(C)cc2C)n2nc(C)c(-c3ccccc3)c2n1`, the inhibition was 25.1% (inactive).

As for `O=C(CCn1c(=S)[nH]c2ccccc2c1=O)NCCCN1CCCC1=O`, the inhibition was -4.6% (inactive).

Regarding `CCOC(=O)c1c(N)sc(C(C)=O)c1C`, the inhibition is 25.8% (inactive).

Regarding `CC(NC(=O)C1CCC(CNc2c(N3CCOCC3)c(=O)c2=O)CC1)c1ccccc1` (centres undefined), the inhibition is -6.7% (inactive).

Take `COc1cc(/C=N/O)cc(Br)c1OS(=O)(=O)c1ccc(C)cc1`: the inhibition was 67.9% (active).

With `CCC(=O)NC(Nc1cc(C)ccn1)(C(F)(F)F)C(F)(F)F`, the inhibition is 23.8% (inactive).

`COCCNC(=O)COc1ccccc1C`: the inhibition was 4.4% (inactive).

Take `Cc1ccc(SCC(=O)c2cc(C)c(OC(=S)N(C)C)c(C)c2)cc1`: the inhibition was 58.6% (active).

With `CCOC1CCCCC1NS(=O)(=O)c1ccc(Cl)cc1` (centres undefined), the inhibition is 5.6% (inactive).

On to `CC(Sc1sc(=S)sc1SC(C)C(=O)O)C(=O)O` (centres undefined), for which the inhibition is 10.2% (inactive).

As to `Cc1ccc(-c2cc(C(=O)Nc3nn[nH]n3)c3ccccc3n2)c(C)c1`, the inhibition was 23.9% (inactive).

As for `CS(=O)(=O)N(CC(O)Cn1c2ccccc2c2ccccc21)c1cccc2ccccc12` (centres undefined), the inhibition is 99.6% (active).

As for `COC(=O)c1ccccc1Sc1c(/C=N/OCc2ccc(Cl)cc2)c(C(F)(F)F)nn1C`, the inhibition is 89.6% (active).

Regarding `C=CCOC(=O)C1=C(C)NC(C)=C(C(=O)OCC=C)C1c1cccs1`, the inhibition was 96.8% (active).

For the compound `COc1cc(C(=O)N2CCN(C/C=C/c3ccccc3)CC2)cc(OC)c1C`, the inhibition is 67.7% (active).

As for `O=C1CSC(c2cccc(F)c2)N1c1ccc(O)cc1` (centres undefined), the inhibition was 32.7% (inactive).

As to `C=CCn1c(N)c(C(=O)OCC(C)C)c2nc3ccccc3nc21`, the inhibition is 28.3% (inactive).

As for `CCCCn1nc(C(=O)N2CCc3ccccc32)c2ccccc2c1=O`, the inhibition was 41% (inactive).

As for `C/C(=C\c1ccco1)C1Nc2cccc3cccc(c23)N1`, the inhibition is 55.5% (active).

As for `Cn1c(=O)n(C)c2cc(S(=O)(=O)N3CCCc4ccccc43)ccc21`, the inhibition is 66.5% (active).

`O=C(c1ccccc1-c1ccccc1)N1CCOCC1`: the inhibition is 5% (inactive).

For `Cc1ccnc(SCCn2c(Br)nc3c2c(=O)[nH]c(=O)n3C)n1`, the inhibition was -6.9% (inactive).

Regarding `CCOC(=O)C1=C(CN2CCc3ccccc32)NC(=O)NC1c1ccc(Cl)cc1` (centres undefined), the inhibition is 4.7% (inactive).

On to `O=C(c1ccccc1)N1CCN(C(=O)N2CCCCC2)CC1`, for which the inhibition is 1.9% (inactive).

As for `O=C(CC1(O)C(=O)N(CN2CCOCC2)c2ccccc21)c1ccccc1` (centres undefined), the inhibition was -1% (inactive).

`O=C(NC(=O)c1ccccc1)NC(=O)c1ccccc1`: the inhibition was 12.8% (inactive).

On to `O=C(CN1CCN(c2ncc(C(F)(F)F)cc2Cl)CC1)Nc1ccc2c(c1)OCO2`, for which the inhibition is 8.6% (inactive).

`COc1ccc(C(c2nnnn2C2CCCCC2)N2CCN(c3ccccc3F)CC2)cc1` (centres undefined): the inhibition is 73.7% (active).

For the compound `FC(F)(F)c1cc(-c2cccs2)nc(NCc2ccco2)n1`, the inhibition is 60.7% (active).

As to `Cc1ccc(Cl)cc1NC(=O)COC(=O)C1CCCCC1`, the inhibition is 28.6% (inactive).

As for `CC(C)OC(=O)c1cc(NC(=O)C2C3CCC(O3)C2C(=O)O)cc(C(=O)OC(C)C)c1` (centres undefined), the inhibition is 79.4% (active).

As to `CCCCN=C1N/C(=C\c2ccco2)C(=O)N1c1ccccc1`, the inhibition is 2.2% (inactive).

`CC(C)C(=O)OCC(=O)Nc1ccc2c(c1)CCC2`: the inhibition was -0.6% (inactive).

With `O=C(NCc1ccc(Cl)cc1)c1cc(=O)nc2sc(-c3ccccc3)nn12`, the inhibition was 2.9% (inactive).

With `COc1ccc2occ(C(=O)c3ccc(N=C(C)N(C)C)cc3)c2c1`, the inhibition is -17.7% (inactive).

With `O=c1oc2c(Cl)cc(Cl)cc2cc1-c1nnc(Nc2ccccc2F)s1`, the inhibition is -4.3% (inactive).

`O=C(CCC(=O)OCC(F)(F)C(F)F)NCc1ccccc1`: the inhibition is 4.8% (inactive).

In the case of `CC(=O)N1CCc2cc(S(=O)(=O)Nc3ccccc3N3CCN(C)CC3)ccc21`, the inhibition is 2% (inactive).

For the compound `CC1=CC(C)(C)N(C(=O)CSc2nnc(-c3ccccc3)o2)c2ccc(C)cc21`, the inhibition is 11.9% (inactive).

For the compound `O=C(Cn1cnc2ccccc2c1=O)NCC1COc2ccccc2O1` (centres undefined), the inhibition was 61.2% (active).

Regarding `COc1ccc(-c2cc(C(=O)NC(C(=O)O)C(C)C)c(C)o2)cc1OC` (centres undefined), the inhibition is 21% (inactive).

As for `O=c1cccc(-c2ccc(Br)cc2)o1`, the inhibition is -19.8% (inactive).

For the compound `CCn1cc(C(=O)N/N=C(/C)c2ccc(F)cc2)c(=O)c2cc(F)c(N3CCCC3)cc21`, the inhibition is 5.7% (inactive).

In the case of `c1ccc(-c2cc(-c3nnc4sc(-c5ccccn5)nn34)[nH]n2)cc1`, the inhibition is -2.3% (inactive).

With `O=C(COc1ccccc1)Nc1nonc1NC(=O)COc1ccccc1`, the inhibition was 52% (active).

On to `O=C1Nc2ccccc2C12Nc1ccccc1S2` (centres undefined), for which the inhibition was 37.5% (inactive).

Regarding `CCOC(=O)c1c(NC(=O)CSc2nnc(Cc3csc(N)n3)n2C)sc(C)c1C`, the inhibition was 30.2% (inactive).

On to `COCCOC(=O)C1=C(C)Nc2nc(C)nn2C1c1ccccc1` (centres undefined), for which the inhibition was 16.7% (inactive).

Consider `COCCCn1c(SCc2cccc(OC)c2)nc2cc(OC)c(OC)cc2c1=N`, for which the inhibition is 71.3% (active).

Take `Cc1c(C(=O)NCc2ccccc2)cnn1-c1ccccc1`: the inhibition is -4% (inactive).

For the compound `Cc1sc(NC(=O)C2C3CCC(O3)C2C(=O)O)c(C(=O)OC(C)C)c1-c1ccc(Cl)cc1` (centres undefined), the inhibition was 9.3% (inactive).

As to `Cc1occc1C(=O)Nc1cccc(Cn2cccn2)c1`, the inhibition was 51.4% (active).

In the case of `CCCS(=O)(=O)Nc1c(C(=O)O)[nH]c2ccccc12`, the inhibition was 33.7% (inactive).

In the case of `O=C(Nc1cccc(-c2nc3ncccc3o2)c1)c1ccco1`, the inhibition is -2.1% (inactive).

A word on the inhibition: it is the change of the read-out against control, counted positive when it falls.

The record behind these values is PubChem BioAssay AID777 (Sanford-Burnham Center for Chemical Genomics, 2007).
